# PKM2 act – increases activity of human pyruvate kinase M2. 260,000 tested, 0.34% active. AID 1631. P14618. Potency, µM (doses to about 57.5 µM), for inactives: at the top dose activation, most hits filed as activators. purified PKM2, Kinase-Glo ATP luminescence, activation; response scale: 0% is enzyme alone, no compound; note: potency is the fitted concentration of half-maximal effect; % is set by controls: 0 for no effect and ±100 for the full control effect; nearly all actives have a fitted effect of over 55% in size
#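 Purified hPK-M2 (>95% pure) converted ADP (0.1 mM final) to ATP with 0.5 mM PEP in 50 mM imidazole pH7.2, KCl, MgCl2, Tween 20, BSA; 1 h at room temperature. ATP detected by Kinase-Glo luminescence.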
# NPSR antagonist – neuropeptide S receptor (human) antagonism, cAMP. Q6W5P4. CHO-NPSR cells, cAMP TR-FRET, antagonist mode. Potency, µM (highest dose often 38.3 µM), inactives show top-dose activity change, negative = inhibition, actives largely listed as inhibitors. 220,000 tested, 1% active. AID 1461; note: potency is the fitted concentration of half-maximal effect; % is set by controls: 0 for no effect and ±100 for the full control effect; nearly all actives have a fitted effect of over 50% in size
# ClpP mod – qHTS Assay for Activators of ClpP; AID 651965, 2013; ATP-dependent Clp protease proteolytic subunit (Bacillus subtilis (strain 168)), P80244; purified B. subtilis ClpP, FRET peptide cleavage, 20 min; Potency, µM (series often up to 57.5 µM), without a hit: at the top dose activity change, negative = active; 340,000 tested, 1.9% active; active = well fitted falling curve with a large enough effect; inconclusive = small, poorly fitted or top-dose-only effect; inactive = no such curve, though single readings can be large or run the other way; note: potency is the fitted concentration of half-maximal effect; the source files actives as falling curves though it sought activators and does not explain the sign; nearly all actives have a fitted effect of over 65% in size
#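 FRET quenching reversal measured ClpP activation: 10 microg/mL B. subtilis ClpP at pH 8 with the FRET-FV decapeptide, read at 430 nm after 320 nm excitation. The 20-min minus 0-min signal was scaled between DMSO/no-enzyme wells and ADEP (5.8 microM final).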
# IL2 activator – activates IL-2 in a cell-based reporter assay | activation, % (series mostly up to about 46 µM) | IL-2 activation reporter assay, cell-based qHTS; stimulated with anti-CD3/CD4/CD28 beads; in transgenic mouse T cells | 360,000 tested, 0.065% active; in the data active = activation above about 50%; inconclusive = mostly about 30% to 49%; note: 0% is about no effect
#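 EGFP and DsRed fluorescence is measured by plate cytometry in unstimulated transgenic mouse T cells exposed to compound for 60 minutes, then stimulated 18 hours at 37 degrees C with anti-CD3/anti-CD4 beads plus anti-CD28.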
# * marks the source's active call; other numbers are inactive results; ? = inconclusive; · = not tested or not shown; [ ] = another dose, or the depositor's remark. Only some compounds are listed: those with a hit (about 2% of all), similar ones and a draw of the others. Unless noted, calls come from the whole dose curve; as a rule, active = well fitted curve in the direction sought with a large enough effect; inconclusive = small, poorly fitted or top-dose-only effect, or another doubt; inactive = no such curve, though single readings can be large; an effect the other way counts as inactive or inconclusive.
SMILES,PKM2 act,NPSR antagonist,ClpP mod,IL2 activator
COc1ccc(CCNC(=O)CCc2c(C)nc3cc(-c4ccccc4)nn3c2C)cc1OC,·,·,-28.0%,·
COc1ccccc1-c1nc(C(N)=O)c2[nH]c(=O)n(-c3cccc(C)c3)c2n1,-0.3%,?,20µM*,0.0
CCn1cc(C(=O)NCC2CCCO2)c(=O)c2cc(S(=O)(=O)N3CCC(C)CC3)ccc21 (stereo unspecified),-1.8%,-10.9%[46.1 µM],-2.6%,-0.8
[N-]=[N+]=NCCN1CCN(Cc2ccccc2)CCC1=O,-5.4%,·,-1.0%,0.0
O=C(COC(=O)C1(c2ccccc2F)CCCC1)NC1CCS(=O)(=O)C1 (stereo unspecified),-0.4%,-10.8%[46.1 µM],28.2µM*,-0.2
CCN(CC)CCCNC(=O)c1oc2c(c1C)-c1nn(Cc3ccc(Cl)cc3)cc1CC2,·,·,15.8µM*,·
O=S(=O)(c1cccc(-c2nnc(SCc3nc4ccccc4s3)o2)c1)N1CCOCC1,-4.6%,-16.4%[46.1 µM],28.2µM*,-0.5
COc1cc(C=O)ccc1OCc1ccccc1Br,-10.4%,-2.1%,-1.3%,0.7
O=C(NCC1CCCO1)c1ccc(N2C(=O)C3CCCCC3C2=O)cc1 (stereo unspecified),7.0%,·,·,0.1
COc1ccc(-n2c(SCc3cn4c(C)cccc4n3)nc3ccccc3c2=O)cc1OC,-6.1%,-40.3%,2.1%,-0.1
COc1ccc(Cn2c(SCc3ccc(C(=O)NCc4ccc(C)cc4)cc3)nc3cccnc32)cc1,·,·,31.6µM*,·
O=C(O)COc1ccc(-c2nc(-c3ccccc3)c(-c3ccccc3)[nH]2)cc1,7.4%,·,·,-1.2
COC(=O)c1cc2c(ccn2-c2ccc(F)cc2)n1C(C)C,1.8%,-27.4%[46.1 µM],?,-0.4
COc1ccc(C(=O)Nc2sc3c(c2C#N)CCN(C(C)=O)C3)cc1,3.7%,0.8%,·,-1.3
COCCSc1ccccc1C(=O)Nc1ccc(Cl)cc1,10.9%,-7.8%,2.0%,3.1
O=C(COC(=O)CCNS(=O)(=O)c1ccccc1)Nc1ccc(OC(F)F)cc1,·,·,0.5%,0.4
CCCn1c(C(=O)OC)cc2c1ccn2-c1ccc(F)cc1,-3.2%,-24.3%[46.1 µM],28.2µM*,-0.2
O=C(CC1C(=O)NCCN1Cc1ccc(F)cc1)NC1CCCCCCC1 (stereo unspecified),·,·,-7.4%,-0.2
Cc1ccc(C(=O)Nc2ccc3c(c2)nc2n3CCSC2)cc1,-4.4%,1.9%[46.1 µM],-0.1%,-2.0
COc1ccc(S(=O)(=O)NCC(c2ccco2)N2CCN(c3ccccc3)CC2)cc1OC (stereo unspecified),·,·,-6.1%,·
C=C(C)C1CC=C(CN2CC(C)OC(C)C2)CC1 (stereo unspecified),1.1%,-5.6%[46.1 µM],-5.4%,0.3
Cc1ccccc1OCCC(=O)Nc1cccc(S(=O)(=O)Nc2ccccc2Cl)c1,2.3%,-6.6%,14.1µM*,0.6
O=C(CCN1C(=O)/C(=C/C=C/c2ccccc2)SC1=S)Nc1cccnc1,25.8%,-42.7%,-0.2%,69.0*
CC(=O)c1c(C)[nH]c(C(=O)Nc2ccc3c(c2)OCCO3)c1C,-18.1%,-18.9%[46.1 µM],1.2%,-1.4
NS(=O)(=O)c1ccc(NC(=O)CCCCCN2C(=O)c3ccccc3C2=O)cc1,·,·,2.7%,2.2
SMILES,PKM2 act,NPSR antagonist,ClpP mod,IL2 activator
OCc1ccccc1N=Cc1cccnc1,0.7%,·,·,-1.8
Cc1cc(C)n(C(C)CC(=O)Nc2ccc3c(c2)OCCO3)n1 (stereo unspecified),·,·,0.8%,0.1
Cc1cccc(N(CC(=O)NC2CC2)S(=O)(=O)c2ccc(Cl)cc2)c1,-6.6%,·,0.8%,1.5
CC(C)c1nc2sc3c(=O)n(N)cnc3c2c2c1COC(C)(C)C2,-4.1%,12.4%,15.8µM*,-1.0
Cc1ccc(CNC(=O)c2c[nH]c3ccc(S(=O)(=O)N4CCOCC4)cc3c2=O)cc1,·,·,28.2µM*,·
O=S(=O)(Nc1ccc2ccccc2c1)c1ccccc1,2.8%,-3.5%,14.1µM*,-4.3
Clc1ccc(-c2cn3cccnc3n2)cc1Cl,-7.0%,5.1%[46.1 µM],11.2µM*,-1.0
CN(C(=O)CCN1C(=O)c2ccccc2C1=O)C1CCCCC1,-2.9%,-1.5%[46.1 µM],-1.1%,-0.4
Cc1ccc(Cn2c(=O)n(CCc3ccc(Cl)cc3)c(=O)c3ccccc32)cc1,·,·,-1.2%,·
CCC1CCCCN1C(=O)COc1ccc2c3c(c(=O)oc2c1)CCC3 (stereo unspecified),·,·,28.2µM*,0.2
Cc1ccc(S(=O)(=O)C[C@@H]2OC3CCCCC3N2S(=O)(=O)c2ccc(C)cc2)cc1 (stereo partly specified),·,·,-1.9%,-0.2
C#CCOC(=O)Nc1cccn(Cc2c(Cl)cccc2Cl)c1=O,2.9%,-17.4%[46.1 µM],?,0.8
COCCCN1C2=C(C(=O)CC(C)(C)C2)C(c2ccc(OC)c(OC)c2)C2=C1CC(C)(C)CC2=O,3.3%,·,-4.7%,0.6
CC1CCC/C(=C\Nc2ccc3c(c2)OCO3)C1=O (stereo unspecified),-3.4%,-8.9%[46.1 µM],-0.9%,-0.1
O=C1OCCC1Sc1nnc(-c2ccc(F)cc2)n1Cc1ccccc1 (stereo unspecified),-2.0%,5.8%,25.1µM*,-0.2
COc1ccc(O)c(C(=O)c2cnc3nc4ccccc4n3c2)c1,8.5%,29.8%,28.2µM*,-0.1
Cc1occc1-c1nnc(SCC(=O)c2c[nH]c3ccccc23)n1C,25.1µM*,-30.1%[46.1 µM],0.7%,-0.7
CC(=O)Nc1ccc(NC(=O)c2oc3c(c2C)-c2nn(Cc4ccccc4Cl)cc2CC3)cc1,·,·,20µM*,·
CCN(CC)S(=O)(=O)c1cc([N+](=O)[O-])ccc1NNC(=O)Nc1ccc(Cl)c(Cl)c1,-9.6%,10µM*,0.6%,-1.3
CCOC(=O)c1c(NC(=O)CSc2ncnc3ccccc23)sc(C)c1C,-16.7%,-26.8%,0.7%,-2.3
CCN(CC)C(=O)c1c([N+](=O)[O-])c(C(C)(C)C)nn1C,8.0%,6.4%,25.1µM*,-1.1
O=C(COC(=O)C1(c2ccccc2F)CCCC1)NCc1ccc2c(c1)OCO2,16.3%,-35.6%,-3.1%,64.7*
O=C(NCCc1ccc(Cl)cc1)C(=O)NCC(c1cccs1)S(=O)(=O)c1ccccc1 (stereo unspecified),·,·,-0.5%,·
CC1=C/C(=C\c2ccc(N(C)C)cc2)c2ccccc21,·,·,1.6%,·
Cn1c(=O)c2c(n3cnnc13)-c1ccccc1CC21CCCC1,-8.2%,-25.4%[46.1 µM],-11.8%,-0.7
CCOC(=O)c1sc2nc(N3CCOCC3)c3c(c2c1N)CCN(Cc1ccccc1)C3,-0.7%,-22.9%[46.1 µM],25.1µM*,1.0
O=C(NC1CCCC1)c1ccc(Cn2c(=O)[nH]c3ccsc3c2=O)cc1,-2.5%,5.8%,0.8%,-2.0
COc1ccccc1-c1ccc(NC2CCCCC2)nn1,9.0%,-14.8%[46.1 µM],-5.8%,0.2
COc1ccc2c(C)c(C(=O)O)oc2c1,0.2%,5.1%[46.1 µM],25.1µM*,-2.4

# Bioassay records as filed in PubChem BioAssay.
